A number with no mark means an inactive call. A call without a number means that no potency is given here. For some of these results: Potency and affinity values are given separately. Calls of active or inactive are those of the source. Unless noted, the rule behind the calls is not given here.
Tests used:
[1] = antimalarial activity against Dd2 strain (AID 2302;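 active = growth inhibition above 50% at the single 2 µM test dose, taken to imply half-maximal potency below 2 µM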); settings: P. falciparum Dd2 in RBCs, LDH growth readout, 72 h; at 2 µM; hits give high values
[2] = human hepatoma cell viability loss – ATP luminescence, cytotoxicity control for P. falciparum antimalarial project, primary screen (AID 2303;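 active = inhibition above 50%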); settings: HepG2 viability, 24-48 h, at 10 µM, hits give high values
[3] = molecular target: L-lactate dehydrogenase (Plasmodium falciparum (isolate CDC / Honduras)) (UniProt Q27743); experiment: PfLDH activity inhibition – cell lysate, 3D7 strain, counter-screen for P. falciparum growth inhibition project (AID 2304); settings: P. falciparum 3D7 crude extract, LDH APAD/NBT absorbance; at 2 µM; hits give high values
[4] = inhibition of 3D7 malaria parasite growth – strain 3D7 (AID 2306); settings: P. falciparum 3D7 erythrocytic growth, LDH absorbance, 72 h; at 2 µM; hits give high values
[5] = molecular target: Calcium-dependent protein kinase 1 (Plasmodium falciparum (isolate 3D7)) (UniProt P62344); experiment: PfCDPK1 kinase inhibitors, biochemical, TCAMS library (AID 1159585; cut-off not given, nearly all actives have IC50 up to about 0.98 µM;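 note: inhibitors leave more ATP so luminescence rises with inhibition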); settings: recombinant PfCDPK1, Kinase-Glo ATP depletion luminescence
[6] = molecular target: Plasmodium falciparum protein kinase 6 (PK6, PF3D7_1337100) (UniProt Q8IDW1); experiment: PfPK6 kinase inhibitors, biochemical, TCAMS library (AID 1159586); settings: recombinant PfPK6, Kinase-Glo ATP depletion luminescence
[7] = molecular target: Protein kinase 7 (PK7), Plasmodium falciparum 3D7 (PF3D7_0213400) (UniProt Q7YTF7); experiment: inhibition of Plasmodium PK7 catalytic activity – biochemical, TCAMS antimalarial set, Kinase-Glo luminescence (AID 1159587); settings: recombinant PfPK7, Kinase-Glo ATP depletion luminescence
[8] = molecular target: Calcium-dependent protein kinase 4 (Plasmodium falciparum (isolate 3D7)) (UniProt Q8IBS5); experiment: PfCDPK4 kinase inhibitors, biochemical, TCAMS library (AID 1159588; cut-off not given, nearly all actives have IC50 up to about 0.91 µM); settings: recombinant PfCDPK4, Kinase-Glo ATP depletion luminescence
Sequence of Calcium-dependent protein kinase 4 (Plasmodium falciparum (isolate 3D7)) (Q8IBS5 whole entry, looked up): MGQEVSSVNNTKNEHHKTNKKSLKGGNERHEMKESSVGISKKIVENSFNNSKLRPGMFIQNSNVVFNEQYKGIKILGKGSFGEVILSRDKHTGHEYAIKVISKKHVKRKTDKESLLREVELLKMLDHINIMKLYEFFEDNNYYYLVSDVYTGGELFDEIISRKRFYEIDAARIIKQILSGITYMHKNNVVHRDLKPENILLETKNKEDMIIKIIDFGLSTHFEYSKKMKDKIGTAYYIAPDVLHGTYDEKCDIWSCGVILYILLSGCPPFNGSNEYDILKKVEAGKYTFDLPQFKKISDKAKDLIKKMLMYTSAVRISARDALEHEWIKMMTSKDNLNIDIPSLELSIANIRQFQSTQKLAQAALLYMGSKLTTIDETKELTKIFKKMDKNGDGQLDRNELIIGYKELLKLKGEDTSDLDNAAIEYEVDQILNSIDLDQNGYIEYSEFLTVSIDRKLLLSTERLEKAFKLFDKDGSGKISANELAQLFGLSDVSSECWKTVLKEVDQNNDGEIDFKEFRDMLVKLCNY

Sequence of Calcium-dependent protein kinase 1 (Plasmodium falciparum (isolate 3D7)) (P62344 whole entry, looked up): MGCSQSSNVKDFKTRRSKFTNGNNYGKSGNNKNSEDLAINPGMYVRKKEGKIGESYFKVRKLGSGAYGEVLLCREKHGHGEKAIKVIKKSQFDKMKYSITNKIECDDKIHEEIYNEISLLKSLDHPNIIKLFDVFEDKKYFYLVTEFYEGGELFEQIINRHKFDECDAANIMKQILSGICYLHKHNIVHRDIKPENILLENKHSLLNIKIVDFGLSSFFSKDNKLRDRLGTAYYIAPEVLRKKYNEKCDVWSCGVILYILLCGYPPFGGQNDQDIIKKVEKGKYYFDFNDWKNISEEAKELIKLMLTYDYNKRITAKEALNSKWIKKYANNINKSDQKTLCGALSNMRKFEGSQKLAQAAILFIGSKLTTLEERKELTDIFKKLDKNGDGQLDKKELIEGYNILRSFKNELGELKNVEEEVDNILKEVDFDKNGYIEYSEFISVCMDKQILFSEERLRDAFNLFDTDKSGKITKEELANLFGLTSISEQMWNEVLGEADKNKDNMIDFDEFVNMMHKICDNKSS
Sequence of Protein kinase 7 (PK7), Plasmodium falciparum 3D7 (PF3D7_0213400) (Q7YTF7 1-343): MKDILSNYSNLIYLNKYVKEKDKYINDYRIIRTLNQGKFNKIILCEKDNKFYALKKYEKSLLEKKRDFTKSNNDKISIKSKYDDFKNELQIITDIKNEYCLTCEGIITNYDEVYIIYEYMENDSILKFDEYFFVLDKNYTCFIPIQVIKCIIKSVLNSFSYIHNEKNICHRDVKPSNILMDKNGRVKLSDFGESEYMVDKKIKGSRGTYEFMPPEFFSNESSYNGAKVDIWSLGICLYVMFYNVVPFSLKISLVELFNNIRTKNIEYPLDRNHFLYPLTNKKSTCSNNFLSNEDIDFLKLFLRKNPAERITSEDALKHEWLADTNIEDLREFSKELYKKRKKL
Sequence of Plasmodium falciparum protein kinase 6 (PK6, PF3D7_1337100) (Q8IDW1 1-305): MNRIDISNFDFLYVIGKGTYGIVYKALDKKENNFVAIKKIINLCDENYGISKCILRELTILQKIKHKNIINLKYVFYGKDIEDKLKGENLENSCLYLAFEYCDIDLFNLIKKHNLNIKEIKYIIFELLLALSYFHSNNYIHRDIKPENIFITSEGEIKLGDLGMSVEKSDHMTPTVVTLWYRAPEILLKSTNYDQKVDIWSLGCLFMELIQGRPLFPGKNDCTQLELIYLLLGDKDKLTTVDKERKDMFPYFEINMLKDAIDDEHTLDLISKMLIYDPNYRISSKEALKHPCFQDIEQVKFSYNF
Sequence of L-lactate dehydrogenase (Plasmodium falciparum (isolate CDC / Honduras)) (Q27743 whole entry, looked up): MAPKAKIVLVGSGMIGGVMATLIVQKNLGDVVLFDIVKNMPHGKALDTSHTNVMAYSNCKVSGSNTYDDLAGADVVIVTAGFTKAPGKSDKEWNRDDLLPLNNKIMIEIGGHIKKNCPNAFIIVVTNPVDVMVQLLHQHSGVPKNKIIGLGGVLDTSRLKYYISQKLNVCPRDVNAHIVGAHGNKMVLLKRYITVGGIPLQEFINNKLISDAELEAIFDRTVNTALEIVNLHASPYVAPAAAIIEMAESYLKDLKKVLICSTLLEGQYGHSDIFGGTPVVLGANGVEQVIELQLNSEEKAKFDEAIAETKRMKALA

Compound	growth inhibition [1]	inhibition [2]	inhibition [3]	growth inhibition [4]	outcome [5]	outcome [6]	outcome [7]	outcome [8]
c1ccc(COc2ccc(Nc3ncnc4cnc(-c5ccc(CNc6cccnc6)o5)cc34)cc2)cc1	19%	2%	3%	96% (active)	inactive	inactive	inactive	inactive
O=C(NCCN1CCCC1)c1cccc(-c2ccc(-c3nc4ccc(C(F)(F)F)cc4[nH]3)cc2)c1	99% (active)	34%	-3%	101% (active)	inactive	inactive	inactive	inactive
CCc1c(C(=O)NC2CCC(N3CCC(c4ccccc4C)CC3)CC2)[nH]c2ccc(Br)cc12 (stereo not given)	99% (active)	81% (active)	-5%	101% (active)	inactive	inactive	inactive	inactive
O=C(Nc1cccc(CN2CCCN(Cc3cccc(O)c3)CC2)c1)c1cc2ccccc2s1	75% (active)	15%	-4%	101% (active)	inactive	inactive	inactive	inactive
COc1ccc(CNCc2ccc(-c3ccc(CNCCc4ccccc4)cn3)cc2)cn1	44%	16%	1%	97% (active)	inactive	inactive	inactive	inactive
COc1ccc(C2C(C(=O)OC3CCCCC3)=C(C)NC3=C2C(=O)CCC3)cc1Br (stereo not given)	94% (active)	7%	-7%	95% (active)	inactive	inactive	inactive	inactive
O=C(NCCCCN1CCC(c2ccc3c(c2O)CCCC3)CC1)c1ccc(NC(=O)c2ccc(Cl)cc2)cc1	100% (active)	99% (active)	-2%	100% (active)	inactive	inactive	inactive	inactive
CCCCCCN1CCC(NCc2ccc(OCCN3CCCC3)cc2)CC1	93% (active)	23%	0%	101% (active)	inactive	inactive	inactive	inactive
O=C(Nc1ccc(CN2CCOCC2)cc1)c1ccc(-c2cc(Cl)ccc2Cl)o1	13%	5%	-1%	101% (active)	inactive	inactive	inactive	inactive
COC(=O)c1ccc(CC(C)NCC(O)c2ccc(C(O)CNC(C)Cc3ccc(C(=O)OC)cc3)cc2)cc1 (stereo not given)	13%	24%	1%	88% (active)	inactive	inactive	inactive	inactive
O=[N+]([O-])c1cccc(-n2nc(NCc3ccc(Cl)cc3)nc2-c2ccc(F)c(C(F)(F)F)c2)c1	93% (active)	6%	-3%	98% (active)	inactive	inactive	inactive	inactive
O=C(Nc1ccc(Br)cc1)N1CCC(n2c(-c3ccccc3)nc3cccnc32)CC1	86% (active)	36%	0%	90% (active)	inactive	inactive	inactive	inactive
Cc1nn(-c2ccccc2)c2c1C(c1ccc(C(C)C)cc1)N1C(=N2)N(Cc2ccccc2)c2ccccc21 (stereo not given)	37%	7%	-7%	95% (active)	inactive	inactive	inactive	inactive
CN(C)C(=O)CC(=O)NCc1cccc(Cl)c1	3%	4%	3%	99% (active)	inactive	inactive	inactive	inactive
COc1cccc([C@@H](CC(=O)Nc2cc(C(F)(F)F)ccc2OC)Nc2ccc(C#N)c3ccccc23)c1	53% (active)	19%	-3%	96% (active)	inactive	inactive	inactive	inactive
CCNc1cc(C(=O)N[C@@H](Cc2ccccc2)[C@H](O)CNCCCc2ccc(OC)cc2)cc(N2CCCC2=O)c1	96% (active)	4%	2%	99% (active)	inactive	inactive	inactive	inactive
Cc1cc(NC(=O)c2ccsc2)ccc1OC1CCN(Cc2ccc(F)cc2)CC1	47%	9%	-2%	83% (active)	inactive	inactive	inactive	inactive
Cc1ccn2c(N(Cc3ccccc3)C(=O)c3ccc(Cl)c(Cl)c3)c(-c3ccccc3)nc2c1	-5%	-20%	-7%	95% (active)	inactive	inactive	inactive	inactive
CCCCCOc1ccc(N2C(N)=NC(N)=NC2(C)C)cc1	-4%	24%	-4%	97% (active)	inactive	inactive	inactive	inactive
C=CCn1c(SCC(=O)Nc2cc(C)ccc2OC)nc2sc(C)cc2c1=O	86% (active)	6%	-5%	100% (active)	inactive	inactive	inactive	inactive

Reference: PubChem BioAssay
